Measured values from PubChem BioAssay AID2763 (National Center for Advancing Translational Sciences (NCATS), 2010).
Records with an inconclusive call do not appear. Where a call stands in place of a potency, no number is given. Active and inactive are the calls of the source. The call rests on the fitted dose curve; in most records, active means well fitted inhibition curve with a large enough effect; inconclusive means small, poorly fitted or top-dose-only effect, or effect the other way; inactive means no such curve, though single readings can be large or run the other way.

assay: Concentration response confirmation VP16 counterscreen for inhibitors of ROR gamma transcriptional activity; conditions: Drosophila S2 Gal4-VP16 UAS-luciferase, luminescence, 20 h; series mostly up to 46.1 µM; further: nearly all actives have a fitted effect of over 70% in size
Procedure, shortened: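 Drosophila Schneider cells stably carrying Gal4-VP16 under metallothionein promoter plus UAS-Photinus luciferase. Compound preincubated 1 hr, then 700 uM copper sulfate induction for 20 hr at ambient temperature; luminescence read.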
Potency means the concentration at half of the fitted maximal effect.

Question: With COc1nc(N/N=C/c2cc3c(cc2Br)OCO3)nc(N2CCOCC2)n1 as the molecule, how does the Potency read?
Answer: The Potency was “inactive”.

Question: With O=C(CSc1n[nH]c(=O)n1-c1ccc2c(c1)OCCO2)Nc1ccccc1 as the molecule, how does the Potency read?
Answer: Its Potency is “inactive”.

Question: With CCN(CC)c1ccc2cc(-c3nc4ccccc4[nH]3)c(=O)oc2c1 as the molecule, how does the Potency read?
Answer: The Potency was 9.96 µM (active).

Question: Which Potency does the source give for Cc1nn(-c2cc(C)c3ccccc3n2)c2c1C1C(C2)C1(C)C (stereo not drawn) here?
Answer: The Potency was 22.3 µM (active).

Question: With Cc1ccccc1NC(=O)CCN1CCN(C)CC1 as the molecule, how does the Potency read?
Answer: Its Potency is “inactive”.

Question: Which Potency does the source give for S=c1[nH]nc(-c2cc(-c3ccccn3)nc3ccccc23)o1 here?
Answer: Its Potency is “inactive”.

Question: With CCn1cc(C(=O)O)c(=O)c2cc(F)c(N3CCN(C(=S)NC(=O)c4ccccc4C)CC3)cc21 as the molecule, how does the Potency read?
Answer: The Potency was “inactive”.

Question: With COc1ccc2nc(NC(=O)c3sc4nc(C)cc(C)c4c3N)sc2c1 as the molecule, how does the Potency read?
Answer: Its Potency is 0.0791 µM (active).

Question: With C=C(C)c1cccc(C(C)(C)NC(=O)N2CCN(CC)CC2)c1 as the molecule, how does the Potency read?
Answer: The Potency was “inactive”.

Question: With CCOC(=O)c1sc(NC(=O)c2sc(C)nc2C)nc1C as the molecule, how does the Potency read?
Answer: Its Potency is “inactive”.

Question: Which Potency does the source give for O=c1c2cc(Br)ccc2[nH]c(=S)n1Cc1cccnc1 here?
Answer: The Potency was 11.2 µM (active).

Question: For O=C(O)/C=C/C(=O)Nc1ccccc1SC(F)(F)F, which Potency is on record?
Answer: Its Potency is “inactive”.

Question: For COc1ccc(CNS(=O)(=O)c2ccc3c(c2)CCN3C(=O)C2CC2)cc1, which Potency is on record?
Answer: Its Potency is “inactive”.

Question: For Cc1ccc(-c2n[nH]c(=S)n2/N=C/C=C\c2ccccc2[N+](=O)[O-])cc1, which Potency is on record?
Answer: The Potency was “inactive”.

Question: For O=C(NCC1CCCO1)C(C(=O)c1ccccc1)n1ccccc1=O (stereo not drawn), which Potency is on record?
Answer: Its Potency is “inactive”.

Question: For Cc1cc(NCc2ccccn2)n2ncc(-c3ccc(Cl)cc3)c2n1, which Potency is on record?
Answer: The Potency was 0.996 µM (active).

Question: Which Potency does the source give for S=c1[nH]c(-c2ccc(Br)cc2)cn1CCc1ccccc1 here?
Answer: The Potency was 14.1 µM (active).

Question: With COc1ccc(-n2ncc(Cl)c(Cl)c2=O)cc1 as the molecule, how does the Potency read?
Answer: The Potency was 19.9 µM (active).

Question: For Cc1ccc(OCCCC(=O)Nc2nc3ccccc3[nH]2)cc1, which Potency is on record?
Answer: Its Potency is “inactive”.

Question: With CCOC(=O)c1nnsc1Nc1ccc(C)c(C)c1 as the molecule, how does the Potency read?
Answer: Its Potency is “inactive”.

Question: Which Potency does the source give for O=C(COc1ccccc1Cl)NCCCN1CCOCC1 here?
Answer: Its Potency is “inactive”.

Question: With NC(=O)/C=C/C(=O)Nc1ccc(Cl)cc1 as the molecule, how does the Potency read?
Answer: Its Potency is 8.88 µM (active).

Question: For Cn1c(=O)c2c(nc(NCc3ccco3)n2Cc2ccccc2Cl)n(C)c1=O, which Potency is on record?
Answer: Its Potency is 3.97 µM (active).

Question: Which Potency does the source give for O=C(NC(=S)Nc1nc(-c2ccccc2)cs1)c1cncc(Br)c1 here?
Answer: The Potency was 7.91 µM (active).

Question: For CC(C)(C)c1cc(C(=O)N2CCc3ccccc32)ccn1, which Potency is on record?
Answer: The Potency was “inactive”.

Question: For COc1ccc(-c2c[n+]3c(n2-c2ccc(C)cc2)CCCCC3)cc1, which Potency is on record?
Answer: The Potency was 3.53 µM (active).

Question: For O=S(=O)(NCc1ccccn1)C(F)(F)F, which Potency is on record?
Answer: The Potency was 25 µM (active).

Question: For COc1ccc(-c2nc(CS(=O)(=O)CC(=O)NCCc3ccc(C)cc3)c(C)o2)cc1, which Potency is on record?
Answer: The Potency was “inactive”.

Question: Which Potency does the source give for CC(C)(C)NC(=O)CSc1nc2ccc(NC(=O)CSc3nnnn3Cc3ccccc3)cc2s1 here?
Answer: The Potency was 12.5 µM (active).

Question: Which Potency does the source give for Cc1cc(C)nc(-n2nc(C)cc2NC(=O)c2ccc(F)cc2F)n1 here?
Answer: Its Potency is 2.81 µM (active).

Question: Which Potency does the source give for CN(Cc1nc2ccccc2c(=O)[nH]1)Cc1nc2ccsc2c(=O)[nH]1 here?
Answer: Its Potency is 4.99 µM (active).

Question: With CCN(CC)C1CC(=O)N(c2cccc(C)c2)C1=O (stereo not drawn) as the molecule, how does the Potency read?
Answer: The Potency was 25 µM (active).

Question: Which Potency does the source give for CN1CCN(C(=O)CCN2C(=O)/C(=C\c3ccccc3F)SC2=S)CC1 here?
Answer: The Potency was “inactive”.
